Measured values published in PubChem BioAssay (NCI).
About 83,000 compounds went through this panel and 20% of them were active in at least one assay; those are over-represented in the sample as a whole.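 The endpoint reported here, percent growth, reads 100 for growth as untreated, 0 for no net growth and -100 for all cells dead.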 The source made the active and inactive calls. Rule for the calls: active = growth percent below 10; inactive = the rest.

Columns and labels:
Experiment in all cases: NCI-60 one-dose screen, 48 h (100 = growth as untreated, 0 = no growth, -100 = all killed)
Conditions in all cases: 10 µM unless noted
[1] = tested on: HCT-15 colon
[2] = tested on: HT29 colon
[3] = tested on: SNB-75 CNS
[4] = tested on: SNB-19 CNS
[5] = tested on: U251 CNS
[6] = tested on: PC-3 prostate
[7] = tested on: SK-MEL-5 melanoma
[8] = tested on: UACC-62 melanoma
[9] = tested on: SK-MEL-28 melanoma
[10] = tested on: LOX IMVI melanoma

Measured: growth

Cc1nn(-c2ccccc2)c2ncnc(N/N=C/c3ccccc3O)c12
active: [3] 5.46% | [7] -70.2% | [8] -11.2%
inactive: [1] 21.3% | [2] 24.6% | [4] 17.5% | [5] 11.2% | [6] 25.9% | [9] 23.2%

NC/C(=C/F)COc1ccc2nc(NCc3cccnc3)oc2c1
inactive: [1] 109% | [2] 112% | [3] 63.1% | [4] 105% | [5] 105% | [6] 104% | [7] 99.5% | [8] 101% | [10] 98% | [9] 110%

CCOC(=O)C(=O)/C(=C\c1ccc(Cl)cc1)C(=O)N1C(=S)NC(=O)C1CC(C)C (stereo not drawn)
inactive: [1] 92.8% | [2] 108% | [3] 101% | [4] 99.1% | [5] 101% | [6] 93.6% | [7] 92.8% | [8] 91.5% | [10] 112% | [9] 95.1%

COc1cc(Cn2cc3c(c2)-c2onc(CN4CCOCC4)c2CC3)cc(OC)c1OC
inactive: [1] 97.9% | [2] 104% | [3] 117% | [4] 97.2% | [5] 102% | [6] 91.6% | [7] 74.9% | [8] 78.8% | [9] 105%

O=C(CSc1nc2ccccc2c(=O)n1-c1ccccc1)Nc1cccc(C(=O)/C=C/c2ccccc2Cl)c1
inactive: [1] 92.7% | [2] 102% | [3] 85.6% | [4] 93.3% | [5] 97.7% | [6] 99.4% | [7] 99.3% | [8] 95.5% | [9] 107%

C=C=COc1cccc(/C(N)=N/C(N)=N/c2nc3ccccc3s2)c1
inactive: [1] 83.6% | [2] 107% | [3] 85.6% | [4] 97.5% | [5] 80.5% | [6] 30.3% | [7] 98.5% | [8] 94.2% | [10] 37.7% | [9] 64%

CC1(C)CC[C@]23CC[C@]4(C)[C@H](CC[C@@H]5[C@@]6(C)CCCN(CO)C(C)(C)[C@@H]6CC[C@]54C)[C@H]2[C@H]1OC3
active: [1] 7.34%
inactive: [2] 21% | [3] 112% | [4] 56.6% | [5] 32.5% | [6] 73.6% | [7] 100% | [8] 101% | [9] 103%

O=C(NCCN1CCCC1)c1ccc(-c2nc3ccc4[nH]ncc4c3c3c2CCCC3)cc1
inactive: [1] 26.1% | [3] 33.7% | [5] 10.7% | [8] 18.4%
active: [2] 4.8% | [4] 7.71% | [6] 8.15% | [7] 5.04% | [9] 5.05%

COc1cc(C2N=C(NNc3ccccc3)NC(C)=C2C(C)=O)ccc1O (stereo not drawn)
inactive: [1] 81% | [2] 115% | [3] 88.6% | [4] 93.3% | [5] 100% | [6] 84.5% | [7] 104% | [8] 43% | [9] 101%

O=C(CNc1nc(-c2cccc([N+](=O)[O-])c2)cs1)Nc1cccc([N+](=O)[O-])c1
inactive: [3] 52.9%
active: [1] 3.96% | [2] -34.9% | [4] -12.3% | [5] -14.8% | [6] -37.8% | [7] -84.5% | [8] -62.6% | [10] -74.3% | [9] -24.3%

COC(=O)c1[nH]nc2c1C1(C(=O)N(C)c3ccccc31)C(C#N)=C(N)O2 (stereo not drawn)
inactive: [1] 101% | [2] 104% | [3] 91.5% | [4] 101% | [5] 105% | [6] 91% | [7] 99.4% | [8] 96.1% | [9] 105%

COc1ccc(-c2nc3cccc(O)c3c(=O)n2Cc2ccccc2)cc1COc1ccc(NC(C)=O)cc1
inactive: [1] 12.5% [3 µM] | [2] 55.9% [3 µM] | [3] 44.8% [3 µM] | [4] 42% [3 µM] | [5] 30% [3 µM] | [6] 36.5% [3 µM] | [7] 29.4% [3 µM] | [8] 37.3% [3 µM] | [9] 55.4% [3 µM]

CC(C)(C)c1ccc(C(=O)Nc2nc3ccc(O)cc3s2)cc1
inactive: [3] 96.2% | [4] 63.5% | [5] 59.1% | [6] 50.1% | [7] 37.5% | [8] 45.1% | [10] 10.4% | [9] 47.1%
active: [1] -5.95% | [2] 2.02%

COc1cc2nc(Cl)nc(Nc3cccc(C4=Nc5c(N)nc(N)nc5NC(c5ccc6c(c5)OCO6)C4)c3)c2cc1OC (stereo not drawn)
active: [5] 8.17%
inactive: [1] 33.2% | [2] 68.9% | [3] 82.2% | [4] 78.4% | [6] 63.6% | [7] 72.1% | [8] 94.8% | [9] 106%

Clc1cccc(/C=N/Nc2nc(N/N=C/c3cccc(Cl)c3Cl)nc(N3CCCCC3)n2)c1Cl
inactive: [1] 65.5% | [2] 84.3% | [3] 104% | [4] 95.4% | [5] 52.9% | [6] 70.1% | [7] 94.2% | [8] 89.8% | [9] 97.7%

C=C1CC[C@@H]2[C@](C)(CO)[C@H](O)CC[C@@]2(C)[C@@H]1C/C(O)=C1\CCOC1=O
inactive: [1] 90.9% | [2] 96.5% | [3] 96.4% | [4] 97.9% | [5] 88.2% | [6] 99.7% | [7] 101% | [8] 88.9% | [9] 108%

Cc1noc(C)c1CSc1nc2ccccc2n1-c1ccccc1
inactive: [1] 106% | [2] 106% | [3] 30.9% | [4] 96.5% | [5] 102% | [6] 100% | [7] 94.4% | [8] 72.5% | [9] 111%

COc1ccc([C@@H]2c3[nH]c4ccccc4c3C[C@H]3C(=O)N(C4CCN(CC5CCCCC5)CC4)CC(=O)N23)c(OC)c1
active: [2] 1.45%
inactive: [1] 56.5% | [3] 83.2% | [4] 86.4% | [5] 72.4% | [6] 49.3% | [7] 73.3% | [8] 93.9% | [10] 54.3% | [9] 89.1%

O=S(=O)(NCCCNc1nccc(-c2[nH]c(-c3ccccc3)nc2-c2ccc(Cl)c(O)c2)n1)c1cccc2ccccc12
inactive: [1] 16.3% | [2] 38.6% | [3] 43.4% | [4] 37.8% | [5] 14.7% | [6] 26.2% | [7] 13.1% | [8] 17.4% | [10] 19.8% | [9] 29.8%

CCNC(=O)N1CCc2cc(OC)c(OCCc3ccc(OC)c(N)c3)cc2C1c1cc(C)c(C)cc1C (stereo not drawn)
inactive: [1] 14.7% | [2] 21.9% | [3] 22.1% | [4] 34.6% | [5] 28.4% | [6] 36.7% | [7] 27.7% | [8] 23.1% | [9] 44.7%

CC/C(=C/c1c(O)cccc1OC)c1ccc2c(OC)cccc2[o+]1
inactive: [1] 92.2% | [2] 110% | [3] 98.8% | [4] 99.4% | [5] 99.5% | [6] 95.3% | [7] 104% | [8] 90.6% | [9] 97.3%

C=C(C)[C@@H]1CC[C@]2(COP(=O)(OCC)OCC)CC[C@]3(C)[C@H](CC[C@@H]4[C@@]5(C)CCCNC(C)(C)[C@@H]5CC[C@]43C)[C@@H]12
inactive: [1] 16.6% | [3] 37% | [4] 58.3% | [5] 37.4% | [6] 26.3% | [7] 37.4% | [8] 80.3%
active: [2] 5.58% | [9] -38.2%

O=C(CSc1nnc(-c2ccc3nc(-c4ccccc4)[nH]c3c2)o1)Nc1ccc(C(=O)/C=C/c2ccccc2)cc1
inactive: [1] 110% | [2] 108% | [3] 113% | [4] 99.9% | [5] 98.2% | [6] 106% | [7] 98.3% | [8] 97.1% | [9] 103%

COc1ccc(S(=O)(=O)NCCCNc2nccc(-c3cn(C(C)(C)C)nc3-c3ccc(Cl)c(OC)c3)n2)cc1
inactive: [1] 78.5% | [2] 81% | [3] 50.5% | [4] 96.3% | [5] 98.9% | [6] 58.3% | [7] 85.8% | [8] 61.2% | [9] 98.9%

CCNC(=O)N1CCc2cc(OC)c(OCCc3ccc(OC)c(N)c3)cc2C1c1ccc(C)cc1C (stereo not drawn)
active: [2] 3.09% | [7] -7.76%
inactive: [1] 10.4% | [3] 41.5% | [4] 30.1% | [5] 17.8% | [6] 29.1% | [8] 24.2% | [9] 42.5%

C=C(C=O)[C@@H]1CC[C@]2(CO)CC[C@]3(C)[C@H](CC[C@@H]4[C@@]5(C)CCCNC(C)(C)[C@@H]5CC[C@]43C)[C@@H]12
inactive: [4] 79.7% | [5] 29.8% | [6] 11.4% | [7] 78% | [8] 83.2% | [9] 47.1%
active: [1] -8.29% | [2] -3.52%

Cc1ccc(S(=O)(=O)N(CC[C@@H]2C[C@H]2c2cc3ccccc3o2)S(=O)(=O)c2ccc(C)cc2)cc1
inactive: [1] 94.5% | [2] 94% | [3] 89% | [4] 94.6% | [5] 92.5% | [6] 87% | [7] 96.1% | [8] 69.1% | [9] 93.5%

COc1cc(OC)c(S(N)(=O)=O)cc1C(=O)/C=C/c1ccc(C)cc1
active: [1] 6.96% | [2] 9.47% | [3] 1.82% | [10] 1.84%
inactive: [4] 33.3% | [5] 14.5% | [6] 19.1% | [8] 33.8% | [9] 58.7%
